From PubChem BioAssay (EPA / NIEHS)
“And” between values parts separate entries of the source, which are not always exact repeats. Equal entries are not always repeated. Results filed as inconclusive are left out. More than one record can exist for a structure, and the calls need not agree. The source made the active and inactive calls. How the source made its calls: active means hit-call score of the fitted dose curve at least 0.9, where 1 is the maximum; inconclusive means response in the unintended direction; inactive means score below 0.9.

Biological target: Bile acid receptor (Homo sapiens) (UniProt Q96RI1)
Experiment: OT_FXR_FXRSRC1_0480: Odyssey Thera (OT) 8-hour HEK293T Protein-Complementation Assay for Farnesoid X receptor/SRC-1 Co-activator (AID 2283383)
Protocol: OT_FXR_FXRSRC1_0480 is a cell-based assay that uses HEK293T, a human kidney cell line, with measurements taken at 8 hours after chemical dosing in a 384-well plate.OT_FXR_FXRSRC1_0480 is one of one assay component(s) measured or calculated from the OT_FXR_FXRSRC1_0480 assay. It is designed to make measurements of protein fragment complementation, a form of binding reporter, as detected with fluorescence intensity signals by Protein-fragment Complementation technology.Data from the assay component OT_FXR_FXRSRC1_0480 was analyzed into 1 assay endpoint. This assay endpoint, OT_FXR_FXRSRC1_0480, was analyzed in the positive analysis fitting direction relative to DMSO as the negative control and baseline of activity. Using a type of binding reporter, measures of receptor for gain-of-signal activity can be used to understand the binding at the pathway-level as they relate to the gene NR1H4. Furthermore, this assay endpoint can be referred to as a primary readout, because the performed assay has only produced 1 assay endpoint. To generalize the intended target to other relatable targets, this assay endpoint is annotated to the nuclear receptor intended target family, where the subfamily is non-steroidal.
Protein-fragment complementation assay, or PCA, is a method for the identification and quantification of protein-protein interactions. In the PCA, the proteins of interest ("bait" and "prey") are each covalently linked to fragments of a third protein (e.g. DHFR, which acts as a "reporter"). Interaction between the bait and the prey proteins brings the fragments of the reporter protein in close proximity to allow them to form a functional reporter protein whose activity can be measured.

Chain of Bile acid receptor (Homo sapiens) (Q96RI1 whole entry, looked up): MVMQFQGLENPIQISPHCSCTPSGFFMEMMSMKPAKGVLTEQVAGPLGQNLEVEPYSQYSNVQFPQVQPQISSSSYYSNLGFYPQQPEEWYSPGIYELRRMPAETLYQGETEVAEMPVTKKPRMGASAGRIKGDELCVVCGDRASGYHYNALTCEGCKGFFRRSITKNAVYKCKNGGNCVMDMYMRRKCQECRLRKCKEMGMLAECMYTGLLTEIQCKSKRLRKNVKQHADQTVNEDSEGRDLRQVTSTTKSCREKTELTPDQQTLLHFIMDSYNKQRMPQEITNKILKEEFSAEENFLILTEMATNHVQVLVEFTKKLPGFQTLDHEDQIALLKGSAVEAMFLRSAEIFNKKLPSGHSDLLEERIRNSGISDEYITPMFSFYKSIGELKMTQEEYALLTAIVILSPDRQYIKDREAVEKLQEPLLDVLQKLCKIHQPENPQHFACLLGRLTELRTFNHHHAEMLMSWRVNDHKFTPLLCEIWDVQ

Row | Structure (SMILES) | AC50 | outcome
1 | CC(C)(C)c1cccc(C(C)(C)C)c1O | 78.7 µM (active) | 
2 | CC(O)C(=O)O (stereo not given) |  | inactive
3 | CCCCOCCO |  | inactive
4 | NC(=O)N(O)[C@@H]1C=C[C@H](Oc2cccc(Oc3ccc(F)cc3)c2)C1 |  | inactive
5 | NC(=O)N1C(=O)C(C(=O)c2cc(Cl)cs2)c2cc(F)c(Cl)cc21 (stereo not given) |  | inactive
6 | OCCC(F)(F)C(F)(F)C(F)(F)C(F)(F)C(F)(F)C(F)(F)F |  | inactive
7 | c1ccc2c(c1)ccc1ccccc12 |  | inactive
8 | C=C(C)C(=O)OCCC(F)(F)C(F)(F)C(F)(F)C(F)(F)C(F)(F)C(F)(F)F |  | inactive
9 | CC(O)CO (stereo not given) |  | inactive
10 | CC#C[C@]1(O)CC[C@H]2[C@@H]3CCC4=CC(=O)CCC4=C3[C@@H](c3ccc(N(C)C)cc3)C[C@@]21C | 4.33 µM (active) | inactive
11 | CCN(CC)CCNc1ccc(CNC=O)c2sc3ccc(OC)cc3c(=O)c12 | 11.6 µM (active) | 
12 | COc1ccc([N+](=O)[O-])cc1N |  | inactive
13 | OC1CCC(C2CCCCC2)CC1 (stereo not given) | 55.7 µM (active) and 35.6 µM (active) and 50 µM (active) | inactive
14 | Oc1cccc(O)c1 |  | inactive
15 | CC(C)CCCCCCOC(=O)CCCCC(=O)OCCCCCCC(C)C |  | inactive
16 | CC(=O)NC1(c2cccc(F)c2)CCN(CC[C@@]2(c3ccc(Cl)c(Cl)c3)CN(c3ccccc3)C(=O)CO2)CC1 | 9.52 µM (active) | 
17 | c1ccc2c(c1)Cc1ccccc1-2 |  | inactive
18 | CCc1nn(C2CCCCC2)c2cc(C3(C#N)CCC(C(=O)O)CC3)ccc12 (stereo not given) | 23.6 µM (active) | 

Row | Structure (SMILES) | AC50 | outcome
19 | CC(C)(C)c1cc(C(C)(C)C)c(O)c(C(C)(C)C)c1 | 81.1 µM (active) | 
20 | CC(=O)CC(C)(C)O |  | inactive
21 | CCC(=C(c1ccc(O)cc1)c1ccc(OCCN(C)C)cc1)c1ccccc1 | 7.35 µM (active) and 7.42 µM (active) and 7.26 µM (active) | inactive
22 | O=C1OC2(c3ccccc31)c1cc(Br)c(O)c(Br)c1Oc1c2cc(Br)c(O)c1Br |  | inactive
23 | CCCCCCCCCCCCc1ccccc1S(=O)(=O)O | 92.9 µM (active) | 
24 | Cc1cc(C)c(O)c(C)c1 |  | inactive
25 | CN(C)C=O |  | inactive
26 | CCCCCCCCOC(=O)CCCCCCCCC(=O)OCCCCCCCC |  | inactive
27 | CCCCCCCCCCCCN1CCCC1=O | 11.6 µM (active) | 
28 | c1ccc2cc3c(ccc4ccccc43)cc2c1 |  | inactive
29 | CCCCC(CC)COC(=O)CCCCC(=O)OCC(CC)CCCC (stereo not given) |  | inactive
30 | O=c1c(-c2ccc(O)cc2)coc2cc(O)ccc12 | 36.7 µM (active) and 37.1 µM (active) | inactive
31 | CC[C@H](C)[C@@H](C(=O)O)n1sc2ccccc2c1=O |  | inactive
32 | O=C(OCCOCCOC(=O)c1ccccc1)c1ccccc1 |  | inactive
33 | CC[C@H](c1ccc(O)cc1)[C@@H](CC)c1ccc(O)cc1 | 50 µM (active) and 65.7 µM (active) | inactive
34 | CCCCCCC(=O)O |  | inactive
35 | CC(C)(C)CC(C)(C)c1ccc(O)c(-n2nc3ccccc3n2)c1 | 35.7 µM (active) | 
